Results filed as inconclusive are left out. Calls of active or inactive are those of the source. How the source made its calls: active means hit-call score of the fitted dose curve at least 0.9, where 1 is the maximum; inconclusive means response in the unintended direction; inactive means score below 0.9.
Experiments:
[1] = read-out: Broad substrate specificity ATP-binding cassette transporter ABCG2 (Homo sapiens) (UniProt Q9UNQ0); test: CLD_ABCG2_24hr: CellzDirect (CLD) Gene Expression Assay for ABC Transporter (ABCG2) at 24 hours (AID 2283685)
How it was run: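 Primary human hepatocytes were dosed daily with ToxCast chemicals at multiple concentrations (vehicle 0.2% DMSO). ABCG2 mRNA was measured at 24 h by qNPA chemiluminescence; induction was scored as gain of signal versus DMSO.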

[2] = read-out: Cytochrome P450 2B6 (Homo sapiens) (UniProt P20813); test: CLD_CYP2B6_24hr: CellzDirect (CLD) Gene Expression Assay for xenobiotic metabolism (CYP2B6) at 24 hours (AID 2283686)
How it was run: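 Primary human hepatocytes dosed daily for two days with fresh solutions, harvested at 24 hours; mRNA induction quantified by qNPA chemiluminescence, gain of signal vs 0.2% DMSO vehicle. Cytotoxicity annotated from phase-contrast morphology.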

[3] = read-out: Cytochrome P450 2C19 (Homo sapiens) (UniProt P33261); test: CLD_CYP2C19_24hr: CellzDirect (CLD) Gene Expression Assay for xenobiotic metabolism (CYP2C19) at 24 hours (AID 2283687);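 further: activity means mRNA induction above DMSO vehicle baseline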
How it was run: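 Primary human hepatocytes (two donor preparations) dosed daily with fresh test chemical in 0.2% DMSO vehicle; CYP2C19 mRNA induction measured at 24 h by quantitative nuclease protection assay with chemiluminescence, fitted for gain of signal versus DMSO.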

[4] = read-out: Cytochrome P450 2C9 (Homo sapiens) (UniProt P11712); test: CLD_CYP2C9_24hr: CellzDirect (CLD) Gene Expression Assay for xenobiotic metabolism (CYP2C9) at 24 hours (AID 2283688)
How it was run: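 Primary human hepatocytes from two donor preparations, dosed daily for two days at multiple concentrations; vehicle 0.2% DMSO. CYP2C9 mRNA induction at 24 h measured by qNPA chemiluminescence relative to DMSO; cytotoxicity annotated from morphology.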

[5] = read-out: HMG-CoA synthase (HMGCS2), HMGCS2 (gene 3158); test: CLD_HMGCS2_24hr: CellzDirect (CLD) Gene Expression Assay for HMG-CoA synthase (HMGCS2) at 24 hours (AID 2283691)
How it was run: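 Primary human hepatocytes from two donor preparations, dosed daily with fresh solutions; vehicle 0.2% DMSO, 24 h harvest. HMGCS2 mRNA quantified by qNPA with S1 nuclease digestion and chemiluminescence; gain fitted versus DMSO, cytotoxicity annotated by morphology.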

[6] = read-out: Glyceraldehyde-3-phosphate dehydrogenase (Homo sapiens) (UniProt P04406); test: CLD_GAPDH_24hr: CellzDirect (CLD) Gene Expression Assay for Baseline Control (Glyceraldehyde 3-phosphate dehydrogenase) at 24 hours (AID 2283692)
How it was run: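 Primary human hepatocytes (two donor preparations) dosed daily for two days, 0.2% DMSO vehicle; GAPDH mRNA measured at 24 h by qNPA chemiluminescence as a background control, gain-of-signal fitted against DMSO.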

[7] = read-out: HMG-CoA synthase (HMGCS2), HMGCS2 (gene 3158); test: CLD_HMGCS2_6hr: CellzDirect (CLD) Gene Expression Assay for HMG-CoA synthase (HMGCS2) at 6 hours (AID 2283682);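 further: actives raise HMGCS2 transcript above the 0.2% DMSO vehicle baseline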
How it was run: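 Primary human hepatocytes dosed daily with fresh chemical, 0.2% DMSO vehicle; HMGCS2 mRNA measured at 6 h by qNPA chemiluminescence. Gain of signal fitted against DMSO; cytotoxicity flagged from phase-contrast morphology.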

[8] = read-out: Cytochrome P450 3A4 (Homo sapiens) (UniProt P08684); test: CLD_CYP3A4_24hr: CellzDirect (CLD) Gene Expression Assay for xenobiotic metabolism (CYP3A4) at 24 hours (AID 2283689)
How it was run: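 Primary human hepatocytes from two donors dosed daily with fresh compound for two days, 0.2% DMSO vehicle. CYP3A4 mRNA at 24 hr by qNPA chemiluminescence; gain-of-signal fit versus DMSO, cytotoxicity flagged by morphology.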

[9] = read-out: xenobiotic metabolism (CYP1A2), CYP1A2 (gene 1544); test: CLD_CYP1A2_24hr: CellzDirect (CLD) Gene Expression Assay for xenobiotic metabolism (CYP1A2) at 24 hours (AID 2283683)
How it was run: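 Primary human hepatocytes from two donor preparations dosed daily with multiple concentrations of chemical, 0.2% DMSO vehicle. CYP1A2 mRNA at 24 h quantified by qNPA chemiluminescence; gain of signal analyzed relative to DMSO. Cytotoxicity flagged by phase-contrast morphology.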

[10] = read-out: ABC Transporter (ABCB1), ABCB1 (gene 5243); test: CLD_ABCB1_24hr: CellzDirect (CLD) Gene Expression Assay for ABC Transporter (ABCB1) at 24 hours (AID 2283684)
How it was run: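 Primary human hepatocytes, two donor preparations, dosed daily with fresh solutions; vehicle 0.2% DMSO; harvested at 24 h. ABCB1 mRNA measured by quantitative nuclease protection assay (chemiluminescence); morphology-based cytotoxicity annotated.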

Glyceraldehyde-3-phosphate dehydrogenase (Homo sapiens), sequence (P04406 whole entry, looked up): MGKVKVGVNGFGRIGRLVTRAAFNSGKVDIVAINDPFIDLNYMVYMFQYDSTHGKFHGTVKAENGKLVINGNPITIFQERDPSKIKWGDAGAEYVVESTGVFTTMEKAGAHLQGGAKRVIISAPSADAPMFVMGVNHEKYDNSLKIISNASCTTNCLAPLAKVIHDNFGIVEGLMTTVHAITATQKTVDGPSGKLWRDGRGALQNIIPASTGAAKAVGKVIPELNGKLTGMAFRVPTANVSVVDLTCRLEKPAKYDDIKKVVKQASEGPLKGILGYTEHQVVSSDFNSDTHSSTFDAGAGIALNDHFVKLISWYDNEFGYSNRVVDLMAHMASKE
Cytochrome P450 2C19 (Homo sapiens), sequence (P33261 whole entry, looked up): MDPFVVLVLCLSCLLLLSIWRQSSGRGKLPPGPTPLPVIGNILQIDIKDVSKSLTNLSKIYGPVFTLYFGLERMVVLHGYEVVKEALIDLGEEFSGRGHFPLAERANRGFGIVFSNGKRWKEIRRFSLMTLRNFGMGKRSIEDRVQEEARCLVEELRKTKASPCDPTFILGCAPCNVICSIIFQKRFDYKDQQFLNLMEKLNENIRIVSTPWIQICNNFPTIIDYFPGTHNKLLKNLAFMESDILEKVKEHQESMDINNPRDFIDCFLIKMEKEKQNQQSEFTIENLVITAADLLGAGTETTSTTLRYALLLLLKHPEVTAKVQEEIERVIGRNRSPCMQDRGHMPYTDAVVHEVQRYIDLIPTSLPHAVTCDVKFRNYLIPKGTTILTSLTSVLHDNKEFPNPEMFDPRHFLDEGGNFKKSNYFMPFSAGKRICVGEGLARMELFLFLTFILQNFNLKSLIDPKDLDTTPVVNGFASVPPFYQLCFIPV
Broad substrate specificity ATP-binding cassette transporter ABCG2 (Homo sapiens), sequence (Q9UNQ0 whole entry, looked up): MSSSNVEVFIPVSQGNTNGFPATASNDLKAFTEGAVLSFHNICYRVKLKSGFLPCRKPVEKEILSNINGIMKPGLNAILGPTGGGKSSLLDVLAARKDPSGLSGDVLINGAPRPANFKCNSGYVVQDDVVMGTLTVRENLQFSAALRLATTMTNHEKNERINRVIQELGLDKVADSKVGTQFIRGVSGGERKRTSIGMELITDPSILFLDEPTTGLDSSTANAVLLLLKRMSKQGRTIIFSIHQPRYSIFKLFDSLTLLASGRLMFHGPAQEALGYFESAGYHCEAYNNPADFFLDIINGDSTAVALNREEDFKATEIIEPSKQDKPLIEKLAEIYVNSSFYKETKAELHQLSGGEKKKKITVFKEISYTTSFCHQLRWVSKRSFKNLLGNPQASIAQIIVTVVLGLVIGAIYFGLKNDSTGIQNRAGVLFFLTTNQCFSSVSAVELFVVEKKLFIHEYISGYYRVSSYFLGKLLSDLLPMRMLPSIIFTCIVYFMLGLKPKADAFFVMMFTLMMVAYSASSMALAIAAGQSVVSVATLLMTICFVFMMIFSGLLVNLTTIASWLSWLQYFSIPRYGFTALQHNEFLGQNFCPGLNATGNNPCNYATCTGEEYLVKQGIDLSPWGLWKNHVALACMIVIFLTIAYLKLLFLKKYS
Cytochrome P450 3A4 (Homo sapiens), sequence (P08684 whole entry, looked up): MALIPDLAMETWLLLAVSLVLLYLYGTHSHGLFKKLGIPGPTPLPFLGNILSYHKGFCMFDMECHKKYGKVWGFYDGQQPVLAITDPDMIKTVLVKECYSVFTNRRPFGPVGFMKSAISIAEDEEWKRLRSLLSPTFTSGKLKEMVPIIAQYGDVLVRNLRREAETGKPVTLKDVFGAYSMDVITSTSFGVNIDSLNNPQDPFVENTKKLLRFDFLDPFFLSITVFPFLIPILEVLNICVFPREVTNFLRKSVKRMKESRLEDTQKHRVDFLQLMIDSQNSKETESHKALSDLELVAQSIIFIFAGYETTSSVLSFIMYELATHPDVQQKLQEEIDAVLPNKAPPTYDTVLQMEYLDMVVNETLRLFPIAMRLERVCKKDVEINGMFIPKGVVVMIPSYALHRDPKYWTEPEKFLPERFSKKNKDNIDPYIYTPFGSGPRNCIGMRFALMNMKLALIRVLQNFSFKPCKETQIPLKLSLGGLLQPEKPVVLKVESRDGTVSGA

OC(c1ccc(Cl)cc1)(c1cncnc1)c1ccccc1Cl (stereo not given)
outcome [1]: inactive
AC50 [2]: 1.24 µM (active)

COP(=S)(OC)Oc1nc(Cl)c(Cl)cc1Cl
outcome [1]: inactive
AC50 [2]: 5.02 µM (active)
outcome [3]: inactive
outcome [4]: inactive
outcome [5]: inactive
outcome [6]: inactive

O=C(Nc1ccccc1)Nc1ccnc(Cl)c1
outcome [7]: inactive
AC50 [2]: 8.15 µM (active)
outcome [8]: inactive

COC(=O)C=C(C)OP(=O)(OC)OC
outcome [7]: inactive
outcome [2]: inactive
outcome [6]: inactive

Cc1c(F)c(F)c(COC(=O)C2C(/C=C(\Cl)C(F)(F)F)C2(C)C)c(F)c1F (stereo not given)
outcome [1]: inactive
AC50 [2]: 20 µM (active)
outcome [5]: inactive

Oc1ccccc1-c1ccccc1
outcome [1]: inactive
AC50 [2]: 6.24 µM (active)
outcome [3]: inactive
outcome [4]: inactive
outcome [5]: inactive
outcome [6]: inactive

CS/C(C)=N/OC(=O)N(C)SN(C)C(=O)O/N=C(\C)SC
outcome [1]: inactive
outcome [3]: inactive
outcome [4]: inactive
outcome [5]: inactive

CCOC(=O)C(Cl)Cc1cc(-n2nc(C)n(C(F)F)c2=O)c(F)cc1Cl (stereo not given)
outcome [9]: inactive
outcome [1]: inactive
AC50 [2]: 6.33 µM (active)
outcome [3]: inactive
outcome [4]: inactive

COc1ccc(C(c2ccc(OC)cc2)C(Cl)(Cl)Cl)cc1
AC50 [9]: 20 µM (active)
AC50 [2]: 7.11 µM (active)
outcome [4]: inactive

CC(Oc1ccc(Cl)cc1Cl)C(=O)O (stereo not given)
outcome [1]: inactive
outcome [2]: inactive
outcome [3]: inactive
outcome [4]: inactive
outcome [6]: inactive

CCCCNC(=O)OCC#CI
outcome [10]: inactive
outcome [1]: inactive
outcome [2]: inactive
outcome [3]: inactive
outcome [4]: inactive
outcome [5]: inactive
outcome [6]: inactive

Cc1cc(Cl)ccc1OCC(=O)O
outcome [1]: inactive
outcome [2]: inactive
outcome [3]: inactive
outcome [4]: inactive
outcome [5]: inactive

CC(C)Oc1cc(-n2nc(C(C)(C)C)oc2=O)c(Cl)cc1Cl
outcome [1]: inactive
AC50 [2]: 0.829 µM (active)

CC1=C(C(=O)Nc2ccccc2)SCCO1
AC50 [2]: 6 µM (active)
outcome [4]: inactive

COP(N)(=O)SC (stereo not given)
outcome [7]: inactive
outcome [3]: inactive
outcome [4]: inactive
outcome [6]: inactive

CON(C)C(=O)Nc1ccc(Cl)c(Cl)c1
AC50 [2]: 0.735 µM (active)

Fc1ccc(Oc2ccnc3cc(Cl)cc(Cl)c23)cc1
outcome [1]: inactive
outcome [2]: inactive

CNC(=O)ON=CC(C)(C)SC
outcome [1]: inactive
outcome [2]: inactive
outcome [3]: inactive
outcome [4]: inactive

COc1nc(NC(C)C)nc(NC(C)C)n1
outcome [1]: inactive
outcome [2]: inactive
outcome [3]: inactive
outcome [4]: inactive

CNC(=S)S
outcome [7]: inactive
outcome [6]: inactive

CCCN(CCC)c1c([N+](=O)[O-])cc(S(N)(=O)=O)cc1[N+](=O)[O-]
outcome [7]: inactive
outcome [4]: inactive

CC(C)C1(C)N=C(c2nc3ccccc3cc2C(=O)O)NC1=O (stereo not given)
outcome [7]: inactive
outcome [2]: inactive
outcome [3]: inactive
outcome [5]: inactive
outcome [6]: inactive

Reference: PubChem BioAssay (EPA / NIEHS)
